A number with no mark means an inactive call. Records with an inconclusive call do not appear. Where a call stands in place of a potency, no number is given. Calls of active or inactive are those of the source. Unless noted, calls come from the whole dose curve.
Legend:
[1] = Nuclear factor erythroid 2-related factor 2/antioxidant responsive element (Nrf2/ARE) small molecule agonists: qHTS cell viability counter screen in human keratinocytes (AID 1919968; active = well fitted curve in the direction sought with a large enough effect in the repeat runs; an effect the other way counts as inactive or inconclusive; note: nearly all actives have a fitted effect of over 55% in size)
Procedure, shortened: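 Viability counter-screen: KeratinoSens reporter cells, DMSO-delivered compounds, 23 h at 37 C, CellTiter-Fluor fluorescence.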

[2] = Nuclear factor erythroid 2-related factor 2/antioxidant responsive element (Nrf2/ARE) small molecule agonists: luciferase reporter gene qHTS assay in human keratinocytes (AID 1919969); note: nearly all actives have a fitted effect of over 35% in size
[3] = biological target: Gonadotropin-releasing hormone receptor (Homo sapiens) (UniProt P30968); experiment: Human gonadotropin-releasing hormone receptor (GnRHR) small molecule agonists, calcium flux assay in GnRHR-HEK293 cells (AID 1920063); note: nearly all actives have a fitted effect of over 35% in size
Gonadotropin-releasing hormone receptor (Homo sapiens), sequence (P30968 whole entry, looked up): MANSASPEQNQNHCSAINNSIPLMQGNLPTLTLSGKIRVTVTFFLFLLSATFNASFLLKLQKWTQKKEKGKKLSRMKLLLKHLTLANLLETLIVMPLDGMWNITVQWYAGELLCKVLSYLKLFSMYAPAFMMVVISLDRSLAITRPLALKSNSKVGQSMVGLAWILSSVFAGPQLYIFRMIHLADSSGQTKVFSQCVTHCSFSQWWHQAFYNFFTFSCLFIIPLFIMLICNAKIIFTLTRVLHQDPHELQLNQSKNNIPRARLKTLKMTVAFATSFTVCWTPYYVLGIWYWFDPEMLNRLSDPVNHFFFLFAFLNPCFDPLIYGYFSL
Procedure, shortened: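 Tox21-format agonist screen using human GnRHR-expressing HEK293 cells and a fluorescent calcium dye; kinetic 3-min fluorescence reading after compound addition, 15-point concentration series run in triplicate.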

[4] = biological target: KiSS-1 receptor (Homo sapiens) (UniProt Q969F8); experiment: Human kisspeptin (KISS1R) small molecule agonists, calcium flux assay in KISS1R-HEK293 cells (AID 1920064; active = well fitted curve in the direction sought with a large enough effect in the repeat runs; an effect the other way counts as inactive or inconclusive)
KiSS-1 receptor (Homo sapiens), sequence (Q969F8 whole entry, looked up): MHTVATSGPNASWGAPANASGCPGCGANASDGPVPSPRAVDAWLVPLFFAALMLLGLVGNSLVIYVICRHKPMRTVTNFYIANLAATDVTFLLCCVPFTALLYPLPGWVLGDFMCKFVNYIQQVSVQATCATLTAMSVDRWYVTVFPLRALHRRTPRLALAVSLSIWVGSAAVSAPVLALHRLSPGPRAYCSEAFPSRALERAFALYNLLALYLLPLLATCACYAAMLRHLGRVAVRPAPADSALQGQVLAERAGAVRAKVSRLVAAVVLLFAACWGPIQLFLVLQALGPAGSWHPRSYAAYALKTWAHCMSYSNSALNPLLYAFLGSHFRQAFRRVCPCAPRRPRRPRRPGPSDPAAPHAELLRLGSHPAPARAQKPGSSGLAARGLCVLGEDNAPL
Procedure, shortened: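 Intracellular calcium mobilization in KISS1R-HEK293 cells was recorded by fluorescence (Ex/Em 480/540) for 3 min following compound addition to cells pre-loaded 1 h with calcium dye.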

[5] = G protein-coupled receptor (GPCR) small molecule agonists, calcium flux assay: HEK293 wild type cell line counter screen (AID 1920065)
Procedure, shortened: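 In this agonist-mode screen, ATP is the positive control and DMSO the vehicle. Cells grow 18 h before a 1 h dye incubation at 37 C; signal is taken at Ex/Em 480/540 over 3 min.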

[6] = p53 small molecule agonists, cell-based qHTS assay with human liver microsomes (AID 1963577);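 note: p53 response element beta-lactamase reporter cells with liver microsomes plus NADPH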
Procedure, shortened: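 In this qHTS, p53 response-element beta-lactamase cells receive test compound together with a microsome/NADPH activating system (0.5 mg/mL final each) and are incubated 16 h at 37 C before LiveBLAzer fluorescence detection.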

[7] = p53 small molecule agonists, cell-based qHTS assay with rat liver microsomes (AID 1963578)
Procedure, shortened: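 Agonist mode in p53RE-bla reporter cells, with compounds co-incubated 16 h at 37 C alongside 0.5 mg/mL rat liver microsomes and 0.5 mg/mL NADPH (final), followed by a 2 h LiveBLAzer detection step.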

[8] = p53 small molecule agonists, cell-based qHTS assay with human liver microsomes: qHTS cell viability counter screen (AID 1963579); note: nearly all actives have a fitted effect of over 45% in size
Procedure, shortened: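 Metabolically activated exposure: compounds, human liver microsomes and NADPH (0.5 mg/mL final apiece) were added to p53RE-bla cells seeded 5 h earlier, left 16 h at 37 C, and then assessed for viability by CellTiter-Glo luminescence.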

[9] = p53 small molecule agonists, cell-based qHTS assay with rat liver microsomes: qHTS cell viability counter screen (AID 1963580); note: nearly all actives have a fitted effect of over 45% in size
Procedure, shortened: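 In HCT-116 cells carrying a p53 response element-bla reporter, compounds were metabolically activated in situ by rat liver microsomes with NADPH over 16 h. Cell ATP content then served as the cytotoxicity measure.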

[10] = p53 small molecule agonists, cell-based qHTS assay: qHTS cell viability counter screen (AID 1963581); note: nearly all actives have a fitted effect of over 45% in size
Procedure, shortened: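 Compounds are pinned onto HCT-116 p53RE-bla cells and left 16 h at 37 C. Following the reporter FRET read, ATP is quantified by CellTiter-Glo luminescence after 30 min at room temperature.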

[11] = p53 small molecule agonists, cell-based qHTS assay (AID 1963582; active = well fitted activation curve with a large enough effect in the signal ratio in the repeat runs, not every such curve was filed as active; the % refers to the signal ratio)
Procedure, shortened: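 Agonist activity was scored from beta-lactamase FRET fluorescence in p53RE-bla cells treated 16 h at 37 C with compounds in DMSO, substrate incubation being 2 h at room temperature.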

[12] = biological target: 5-hydroxytryptamine receptor 2A (Homo sapiens) (UniProt P28223); experiment: 5-hydroxytryptamine receptor 2A (HTR2A) small molecule agonists, cell-based qHTS assay (AID 1963587); note: nearly all actives have a fitted effect of over 30% in size
5-hydroxytryptamine receptor 2A (Homo sapiens), sequence (P28223 whole entry, looked up): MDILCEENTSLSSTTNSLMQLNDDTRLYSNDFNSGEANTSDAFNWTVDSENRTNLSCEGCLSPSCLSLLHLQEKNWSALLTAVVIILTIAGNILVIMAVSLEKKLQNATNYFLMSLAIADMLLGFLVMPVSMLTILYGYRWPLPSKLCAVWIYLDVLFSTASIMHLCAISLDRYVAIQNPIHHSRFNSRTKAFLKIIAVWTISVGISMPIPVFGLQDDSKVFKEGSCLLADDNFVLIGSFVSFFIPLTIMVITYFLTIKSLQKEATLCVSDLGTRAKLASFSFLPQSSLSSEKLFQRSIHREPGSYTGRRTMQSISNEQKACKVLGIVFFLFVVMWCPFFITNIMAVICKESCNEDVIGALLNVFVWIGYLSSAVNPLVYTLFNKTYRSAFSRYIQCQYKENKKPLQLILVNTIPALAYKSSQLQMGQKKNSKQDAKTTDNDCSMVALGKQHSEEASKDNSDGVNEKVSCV
Procedure, shortened: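 HTR2A-CHO cells, plated 18 h at 37 C/5% CO2, dye-loaded 1 h at 37 C; compounds in DMSO added by pin tool (agonist mode). Intracellular calcium flux read as kinetic fluorescence on FDSS over 2 min at 1 s intervals.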

[13] = biological target: Muscarinic acetylcholine receptor M1 (Homo sapiens) (UniProt P11229); experiment: Cholinergic receptor muscarinic 1 (CHRM1) small molecule agonists, cell-based qHTS assay (AID 1963589); note: nearly all actives have a fitted effect of over 35% in size
Muscarinic acetylcholine receptor M1 (Homo sapiens), sequence (P11229 whole entry, looked up): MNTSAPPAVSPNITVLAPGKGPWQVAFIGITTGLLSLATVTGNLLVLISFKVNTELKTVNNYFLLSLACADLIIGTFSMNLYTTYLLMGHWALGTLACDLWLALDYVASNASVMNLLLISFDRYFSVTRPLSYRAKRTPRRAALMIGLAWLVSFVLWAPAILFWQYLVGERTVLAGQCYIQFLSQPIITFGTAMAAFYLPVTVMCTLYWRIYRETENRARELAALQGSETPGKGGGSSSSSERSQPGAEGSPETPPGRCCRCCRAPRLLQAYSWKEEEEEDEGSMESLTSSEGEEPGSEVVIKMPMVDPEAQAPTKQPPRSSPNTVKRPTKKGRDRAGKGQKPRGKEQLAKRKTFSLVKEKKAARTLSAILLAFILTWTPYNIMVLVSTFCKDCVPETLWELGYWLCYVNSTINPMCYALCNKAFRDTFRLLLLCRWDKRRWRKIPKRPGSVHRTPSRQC
Procedure, shortened: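 Stable CHRM1-CHO cells (human receptor) were incubated 18 h, dye-loaded for 1 h at 37 C and exposed to test compounds for agonist activity, with calcium-dependent fluorescence followed kinetically.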

[14] = cAMP Responsive Elements (CRE) small molecule agonists, cell-based qHTS assay (AID 1963590)
Procedure, shortened: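 FRET-based beta-lactamase readout (LiveBLAzer B/G, 2 h RT) quantified CRE activation in HEK 293T CRE-bla cells after 3 h treatment with DMSO-dissolved compounds.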

[15] = cAMP Responsive Elements (CRE) small molecule antagonists, cell-based qHTS assay (AID 1963591; active = well fitted inhibition curve with a large enough effect in the signal ratio in the repeat runs, not every such curve was filed as active; the % refers to the signal ratio)
Procedure, shortened: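 qHTS in CRE-bla HEK 293T cells: compound in DMSO, then 0.25 uM NKH477 (final), 3 h at 37 °C/5% CO2; beta-lactamase FRET read-out after 2 h substrate incubation.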

[16] = biological target: Beta-2 adrenergic receptor (Homo sapiens) (UniProt P07550); experiment: Adrenergic beta2 receptor (ADRB2) small molecule antagonists, cell-based qHTS assay (AID 1963592); note: series mostly up to about 92 µM; nearly all actives have a fitted effect of over 50% in size
Beta-2 adrenergic receptor (Homo sapiens), sequence (P07550 whole entry, looked up): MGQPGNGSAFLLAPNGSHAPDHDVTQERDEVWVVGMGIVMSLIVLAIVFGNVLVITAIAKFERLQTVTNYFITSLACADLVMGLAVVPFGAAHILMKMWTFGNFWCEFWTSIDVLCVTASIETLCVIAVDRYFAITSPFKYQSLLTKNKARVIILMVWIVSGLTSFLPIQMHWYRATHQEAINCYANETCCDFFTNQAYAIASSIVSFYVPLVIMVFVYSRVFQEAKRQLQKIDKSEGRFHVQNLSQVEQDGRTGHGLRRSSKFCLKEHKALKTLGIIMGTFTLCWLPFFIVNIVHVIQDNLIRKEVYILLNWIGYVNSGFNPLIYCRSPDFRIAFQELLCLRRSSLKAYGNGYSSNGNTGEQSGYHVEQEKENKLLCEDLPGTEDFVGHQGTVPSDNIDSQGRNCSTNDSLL
Procedure, shortened: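 Cells (CHO, stable ADRB2 overexpression) incubated 18-20hr at 37C; compounds added from DMSO; agonist mix (1nM isoproterenol, 100uM IBMX, 25uM Ro-20-1724) added; 0.5hr RT; d2-cAMP and anti-cAMP-cryptate added; 1hr RT; 665/615 nm read.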

[17] = biological target: D(2) dopamine receptor (Homo sapiens) (UniProt P14416); experiment: Dopamine D2 receptor (DRD2) small molecule agonists, cell-based qHTS assay (AID 1963594); note: nearly all actives have a fitted effect of over 35% in size
D(2) dopamine receptor (Homo sapiens), sequence (P14416 whole entry, looked up): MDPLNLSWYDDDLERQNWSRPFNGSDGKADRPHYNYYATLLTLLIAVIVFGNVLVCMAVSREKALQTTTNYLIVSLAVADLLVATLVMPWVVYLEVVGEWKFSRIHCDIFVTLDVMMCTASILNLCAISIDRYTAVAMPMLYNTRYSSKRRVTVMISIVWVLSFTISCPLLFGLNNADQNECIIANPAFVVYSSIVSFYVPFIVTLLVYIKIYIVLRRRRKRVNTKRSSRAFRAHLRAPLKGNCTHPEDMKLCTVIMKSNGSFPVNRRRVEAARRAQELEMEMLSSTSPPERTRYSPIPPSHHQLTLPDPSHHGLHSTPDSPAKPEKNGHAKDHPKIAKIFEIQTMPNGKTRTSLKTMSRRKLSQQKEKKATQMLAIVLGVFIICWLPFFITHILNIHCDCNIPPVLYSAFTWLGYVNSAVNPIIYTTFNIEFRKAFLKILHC
Procedure, shortened: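 HEK293 cells stably expressing DRD2 were cultured 24 h at 37 C, then given Ro20-1724 (0.1 mM final) and compounds for 10 min at room temperature. NKH477 (200nM) was then added for 30 min. cAMP was read by HTRF.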

[18] = biological target: D(2) dopamine receptor (Homo sapiens) (UniProt P14416); experiment: Dopamine D2 receptor (DRD2) small molecule antagonists, cell-based qHTS assay (AID 1963595; active = well fitted inhibition curve with a large enough effect in the signal ratio in the repeat runs, with a control signal flat; the % refers to the signal ratio; note: potency is the fitted concentration of half-maximal effect)
Procedure, shortened: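 DRD2-HEK293; 0.1 mM Ro20-1724; cpd 10 min RT; NKH477 200 nM + quinpirole 12 nM, 30 min RT; HTRF cAMP (cAMP-d2/anti-cAMP cryptate), 665/620 nm ratio after 1 h.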

[19] = biological target: Muscarinic acetylcholine receptor M1 (Homo sapiens) (UniProt P11229); experiment: Cholinergic receptor muscarinic 1 (CHRM1) small molecule antagonists, cell-based qHTS assay (AID 1963588); note: nearly all actives have a fitted effect of over 40% in size
Procedure, shortened: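 CHRM1-CHO calcium-flux assay, antagonist mode. Cells were seeded 18 h, dye-loaded 1 h at 37 C and given compound for 5 min at RT, then acetylcholine was added at 50nM. FDSS fluorescence was read 3 min; 15 concentrations, three runs.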

[20] = biological target: Beta-2 adrenergic receptor (Homo sapiens) (UniProt P07550); experiment: Adrenergic beta2 receptor (ADRB2) small molecule agonists, cell-based qHTS assay (AID 1963593);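 note: CHO cells stably overexpressing human ADRB2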
Procedure, shortened: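 CHO cells stably over-expressing ADRB2 were plated overnight at 37C, then dosed with compounds plus a stimulation mix containing 100uM IBMX and 25uM Ro-20-1724 for 0.5hr at room temperature. cAMP was measured by HTRF competition, 1hr.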

SMILES | Potency [1] | Potency [2] | Potency [3] | outcome [4] | outcome [5] | Potency [6] | Potency [7] | Potency [8] | Potency [9] | Potency [10] | Potency [11] | Potency [12] | Potency [13] | Potency [14] | Potency [15] | Potency [16] | Potency [17] | Potency [18] | Potency [19] | Potency [20]
CN(C)CC/C=C1/c2ccccc2COc2ccc(CC(=O)O)cc21 | inactive | inactive | inactive | inactive | inactive | inactive | inactive | inactive | inactive | inactive | inactive | inactive | inactive | inactive | inactive | inactive | inactive | inactive | – | –
CN(C)CCCCl | inactive | inactive | inactive | inactive | inactive | inactive | inactive | inactive | inactive | inactive | inactive | – | – | inactive | inactive | inactive | inactive | inactive | inactive | –
O=C1[C@H]2CCCC[C@H]2C(=O)N1CCCCN1CCN(c2nsc3ccccc23)CC1 | inactive | inactive | inactive | inactive | inactive | inactive | inactive | inactive | inactive | inactive | inactive | inactive | inactive | – | – | inactive | inactive | 2.7 nM (active) | – | –
Cc1cc(NS(=O)(=O)c2ccc(N)cc2)nc(C)n1 | inactive | inactive | inactive | inactive | inactive | inactive | inactive | inactive | inactive | inactive | inactive | inactive | inactive | inactive | inactive | inactive | inactive | inactive | – | inactive
c1ccc(CN(CC2=NCCN2)c2ccccc2)cc1 | inactive | inactive | inactive | inactive | inactive | inactive | inactive | inactive | inactive | inactive | inactive | inactive | inactive | inactive | inactive | inactive | inactive | inactive | – | –
NC(=O)C1(N2CCCCC2)CCN(CCCC(=O)c2ccc(F)cc2)CC1 | inactive | inactive | inactive | inactive | inactive | inactive | inactive | inactive | inactive | inactive | inactive | inactive | inactive | – | inactive | inactive | inactive | – | – | –
CCCCN1CCCC1C(=O)Nc1c(C)cc(C)cc1C (stereo not given) | inactive | inactive | inactive | inactive | inactive | inactive | inactive | inactive | inactive | inactive | inactive | inactive | inactive | – | – | inactive | – | inactive | inactive | –

Reference: PubChem BioAssay (Tox21)
